In the supplement of paper PMC10849652:
Of roughly 7,900 targets only a part is listed; those with a hit were picked by preference. About 0.6% of all pairs of compound and target were hits. A number with no mark means an inactive call.

Columns and labels:
Test in all cases: log2 fold change, soluble protein after heating vs DMSO (PISA); higher = thermal stabilisation; K562 cells, 10 uM, 30 min; active = over 0.2 and 3.5 SD of the protein, either way, in both replicates (recomputed)
[1] = compound: COC1=CC=C(C=C1)CN2C=CC3=C2C=C(C=C3)C(=O)NO
Summary of the method: (§1)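 Soluble protein was defined as the supernatant after 21,000xg for 90 min. It came from K562 cells at 2×10^6 cells/mL given 10 μM compound for 30 min, heated in aliquots for 3 min across 48°C-58°C, pooled, and extracted in PBS with 0.5% NP-40 at 4°C, and was quantified by TMTpro 16plex LC-MS/MS with equalised channel sums. Thermal stability against control samples, from duplicates, is reported as log2 fold change.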

[2] = compound: CON(C)C(=O)N1N=C(c2cc(F)ccc2F)S[C@@]1(CCCN)c1ccccc1 [filanesib]
Summary of the method: as §1

[3] = compound: CO[C@H]1C[C@@H]2CC[C@@H](C)[C@@](O)(O2)C(=O)C(=O)N2CCCC[C@H]2C(=O)O[C@H]([C@H](C)C[C@@H]2CC[C@H](n3cnnn3)[C@H](OC)C2)CC(=O)[C@H](C)/C=C(\C)[C@@H](O)[C@@H](OC)C(=O)[C@H](C)C[C@H](C)/C=C/C=C/C=C/1C [zotarolimus]
Summary of the method: as §1

[4] = compound: COc1cc(C(=O)O)ccc1NC(=O)[C@@H]1N[C@@H](CC(C)(C)C)[C@](C#N)(c2ccc(Cl)cc2F)[C@H]1c1cccc(Cl)c1F [idasanutlin]
Summary of the method: as §1

[5] = compound: COc1cc(Nc2ncc3c(n2)-c2ccc(Cl)cc2C(c2c(F)cccc2OC)=NC3)ccc1C(=O)O [alisertib]
Summary of the method: as §1

[6] = compound: COc1cc2nc(-c3cc(F)ccc3O)nc(N[C@@H]3CNC[C@H]3C(C)(C)O)c2cc1OC
Summary of the method: as §1

[7] = compound: COc1cc2ncnc(Nc3ccc(F)c(Cl)c3)c2cc1OCCCN1CCOCC1 [gefitinib]
Summary of the method: as §1

[8] = compound: COc1cccc2cc(-c3nc([C@H]4CC[C@H](C(=O)O)CC4)n4ncnc(N)c34)[nH]c12
Summary of the method: as §1

[9] = compound: CS(=O)(=O)CCNCc1ccc(-c2ccc3ncnc(Nc4ccc(OCc5cccc(F)c5)c(Cl)c4)c3c2)o1 [lapatinib]
Summary of the method: as §1

[10] = compound: CS(=O)(=O)N1CCN(Cc2cc3nc(-c4cccc5[nH]ncc45)nc(N4CCOCC4)c3s2)CC1 [pictilisib]
Summary of the method: as §1

[11] = compound: CS(=O)(=O)c1ccc(-c2cnc(N)c(C(=O)Nc3ccccc3)n2)cc1
Summary of the method: as §1

[12] = compound: C[C@@H](Oc1cc(-c2cnn(C3CCNCC3)c2)cnc1N)c1c(Cl)ccc(F)c1Cl [crizotinib]
Summary of the method: as §1

[13] = compound: C[C@@H]1COCCN1C2=NC(=NC(=C2)C3(CC3)S(=O)(=O)C)C4=C5C=CNC5=CC=C4
Summary of the method: as §1

[14] = compound: C[C@H](C1=CC=C(C=C1)C(=O)NC2=C3C=CNC3=NC=C2)N
Summary of the method: as §1

[15] = compound: C[C@H](Nc1ncnc2nc[nH]c12)c1cc2cccc(Cl)c2c(=O)n1-c1ccccc1 [duvelisib]
Summary of the method: as §1

[16] = compound: Cc1cc(Nc2cc(CN3CCOCC3)c3nc(C)c(Cc4ccc(Cl)cc4F)n3n2)n[nH]1 [gandotinib]
Summary of the method: as §1

[17] = compound: Cc1cc(Nc2cc(N3CCN(C)CC3)nc(Sc3ccc(NC(=O)C4CC4)cc3)n2)n[nH]1 [tozasertib]
Summary of the method: as §1

[18] = compound: Cc1cc(SCc2sc(-c3ccc(C(F)(F)F)cc3)nc2C)ccc1OCC(=O)O
Summary of the method: as §1

[19] = compound: Cc1ccc(-n2nc(C(C)(C)C)cc2NC(=O)Nc2ccc(OCCN3CCOCC3)c3ccccc23)cc1 [doramapimod]
Summary of the method: as §1

[20] = compound: Cc1ccc(C(=O)N(CCCN)[C@@H](c2nc3cc(Cl)ccc3c(=O)n2Cc2ccccc2)C(C)C)cc1 [ispinesib]
Summary of the method: as §1

SUCLA2 (UniProt Q9P2R7)
UniProt Q9P2R7, sequence (Q9P2R7 whole entry, looked up): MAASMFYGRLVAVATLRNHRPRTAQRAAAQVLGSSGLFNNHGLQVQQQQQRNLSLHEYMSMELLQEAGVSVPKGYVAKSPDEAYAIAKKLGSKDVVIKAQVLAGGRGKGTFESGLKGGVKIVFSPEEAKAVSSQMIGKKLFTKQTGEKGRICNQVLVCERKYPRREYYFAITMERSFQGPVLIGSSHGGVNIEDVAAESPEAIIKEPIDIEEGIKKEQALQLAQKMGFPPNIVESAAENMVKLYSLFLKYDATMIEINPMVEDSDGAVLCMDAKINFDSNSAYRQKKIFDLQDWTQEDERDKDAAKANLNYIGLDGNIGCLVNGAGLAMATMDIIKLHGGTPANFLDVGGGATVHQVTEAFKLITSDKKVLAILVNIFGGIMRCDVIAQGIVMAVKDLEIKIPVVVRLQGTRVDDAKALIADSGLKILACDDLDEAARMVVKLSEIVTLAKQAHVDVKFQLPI
log2 fold change [1]: -0.004 | log2 fold change [2]: -0.096 | log2 fold change [3]: 0.01 | log2 fold change [4]: -0.074 | log2 fold change [5]: 0.104 | log2 fold change [6]: 0.093 | log2 fold change [7]: 0.022 | log2 fold change [8]: 0.018 | log2 fold change [9]: -0.05 | log2 fold change [10]: 0.109 | log2 fold change [11]: 0.034 | log2 fold change [12]: 0.001 | log2 fold change [13]: 0.087 | log2 fold change [14]: -0.011 | log2 fold change [15]: 0.04 | log2 fold change [16]: -0.058 | log2 fold change [17]: -0.043 | log2 fold change [18]: 0.012 | log2 fold change [19]: 0.003 | log2 fold change [20]: -0.064

TARBP1 (UniProt Q13395)
UniProt Q13395, sequence (Q13395 whole entry, looked up): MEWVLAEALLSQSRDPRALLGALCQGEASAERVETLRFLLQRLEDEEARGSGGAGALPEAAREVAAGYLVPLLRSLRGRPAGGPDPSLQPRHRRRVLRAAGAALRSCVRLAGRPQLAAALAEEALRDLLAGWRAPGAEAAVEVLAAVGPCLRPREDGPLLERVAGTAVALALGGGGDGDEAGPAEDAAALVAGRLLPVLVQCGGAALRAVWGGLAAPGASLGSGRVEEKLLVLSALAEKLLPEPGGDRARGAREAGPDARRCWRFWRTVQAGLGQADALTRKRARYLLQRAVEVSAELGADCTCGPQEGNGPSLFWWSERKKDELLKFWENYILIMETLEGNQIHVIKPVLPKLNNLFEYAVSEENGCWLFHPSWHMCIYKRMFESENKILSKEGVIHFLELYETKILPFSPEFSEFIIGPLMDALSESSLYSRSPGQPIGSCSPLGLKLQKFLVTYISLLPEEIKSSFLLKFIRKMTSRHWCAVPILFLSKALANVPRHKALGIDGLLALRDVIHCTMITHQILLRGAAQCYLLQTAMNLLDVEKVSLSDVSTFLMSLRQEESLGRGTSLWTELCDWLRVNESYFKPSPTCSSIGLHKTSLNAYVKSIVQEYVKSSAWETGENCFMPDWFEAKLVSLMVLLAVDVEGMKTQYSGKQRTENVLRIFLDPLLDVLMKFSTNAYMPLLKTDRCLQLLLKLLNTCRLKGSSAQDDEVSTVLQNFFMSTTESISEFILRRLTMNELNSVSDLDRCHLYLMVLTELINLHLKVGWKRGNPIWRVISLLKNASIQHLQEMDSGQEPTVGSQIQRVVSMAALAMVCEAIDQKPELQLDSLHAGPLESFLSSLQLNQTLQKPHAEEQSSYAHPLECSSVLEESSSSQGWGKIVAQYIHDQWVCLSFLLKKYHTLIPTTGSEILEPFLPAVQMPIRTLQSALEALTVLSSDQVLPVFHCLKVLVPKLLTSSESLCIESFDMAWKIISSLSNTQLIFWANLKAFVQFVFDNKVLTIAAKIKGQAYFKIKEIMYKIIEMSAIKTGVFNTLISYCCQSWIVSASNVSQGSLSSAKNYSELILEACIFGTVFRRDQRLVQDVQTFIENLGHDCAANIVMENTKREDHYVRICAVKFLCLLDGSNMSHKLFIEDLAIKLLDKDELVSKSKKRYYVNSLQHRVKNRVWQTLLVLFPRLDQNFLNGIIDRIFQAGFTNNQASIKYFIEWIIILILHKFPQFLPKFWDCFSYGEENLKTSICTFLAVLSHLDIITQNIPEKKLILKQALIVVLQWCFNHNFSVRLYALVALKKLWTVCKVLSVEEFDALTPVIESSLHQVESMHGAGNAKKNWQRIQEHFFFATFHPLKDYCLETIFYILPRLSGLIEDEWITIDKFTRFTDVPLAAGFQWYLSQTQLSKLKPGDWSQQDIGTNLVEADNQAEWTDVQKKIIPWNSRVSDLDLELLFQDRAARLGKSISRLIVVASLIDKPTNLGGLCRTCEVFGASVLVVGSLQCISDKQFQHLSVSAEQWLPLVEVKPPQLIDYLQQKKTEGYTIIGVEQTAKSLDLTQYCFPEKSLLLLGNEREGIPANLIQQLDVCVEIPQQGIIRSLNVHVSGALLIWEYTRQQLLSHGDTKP
log2 fold change [1]: -0.036 | log2 fold change [2]: -0.077 | log2 fold change [3]: 0.105 | log2 fold change [4]: -0.027 | log2 fold change [5]: 0.096 | log2 fold change [6]: 0.049 | log2 fold change [7]: -0.026 | log2 fold change [8]: -0.019 | log2 fold change [9]: -0.015 | log2 fold change [10]: -0.078 | log2 fold change [11]: 0.076 | log2 fold change [12]: 0.016 | log2 fold change [13]: 0.028 | log2 fold change [14]: -0.074 | log2 fold change [15]: -0.046 | log2 fold change [16]: -0.075 | log2 fold change [17]: -0.018 | log2 fold change [18]: 0.038 | log2 fold change [19]: -0.004 | log2 fold change [20]: 0.026

SQSTM1 (UniProt Q13501)
UniProt Q13501, sequence (Q13501 whole entry, looked up): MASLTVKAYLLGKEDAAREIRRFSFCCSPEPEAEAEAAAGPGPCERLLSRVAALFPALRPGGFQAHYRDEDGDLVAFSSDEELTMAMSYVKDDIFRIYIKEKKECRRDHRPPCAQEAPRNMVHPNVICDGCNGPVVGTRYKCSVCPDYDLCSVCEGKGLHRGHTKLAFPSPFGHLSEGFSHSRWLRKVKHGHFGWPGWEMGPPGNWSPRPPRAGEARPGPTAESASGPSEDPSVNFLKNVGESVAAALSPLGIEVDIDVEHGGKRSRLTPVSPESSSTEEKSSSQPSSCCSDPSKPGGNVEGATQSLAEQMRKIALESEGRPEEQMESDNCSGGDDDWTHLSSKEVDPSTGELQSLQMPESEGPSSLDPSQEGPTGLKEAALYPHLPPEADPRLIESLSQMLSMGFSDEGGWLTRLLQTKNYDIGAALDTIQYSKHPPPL
log2 fold change [1]: 0.047 | log2 fold change [2]: 0.011 | log2 fold change [3]: -0.167 | log2 fold change [4]: 0.072 | log2 fold change [5]: -0.016 | log2 fold change [6]: -0.136 | log2 fold change [7]: -0.022 | log2 fold change [8]: 0.058 | log2 fold change [9]: -0.012 | log2 fold change [10]: -0.112 | log2 fold change [11]: 0.1 | log2 fold change [12]: -0.149 | log2 fold change [13]: -0.059 | log2 fold change [14]: 0.042 | log2 fold change [15]: 0 | log2 fold change [16]: 0.168 | log2 fold change [17]: 0.044 | log2 fold change [18]: -0.027 | log2 fold change [19]: 0.008 | log2 fold change [20]: -0.019

SUN2 (UniProt Q9UH99)
UniProt Q9UH99, sequence (Q9UH99 whole entry, looked up): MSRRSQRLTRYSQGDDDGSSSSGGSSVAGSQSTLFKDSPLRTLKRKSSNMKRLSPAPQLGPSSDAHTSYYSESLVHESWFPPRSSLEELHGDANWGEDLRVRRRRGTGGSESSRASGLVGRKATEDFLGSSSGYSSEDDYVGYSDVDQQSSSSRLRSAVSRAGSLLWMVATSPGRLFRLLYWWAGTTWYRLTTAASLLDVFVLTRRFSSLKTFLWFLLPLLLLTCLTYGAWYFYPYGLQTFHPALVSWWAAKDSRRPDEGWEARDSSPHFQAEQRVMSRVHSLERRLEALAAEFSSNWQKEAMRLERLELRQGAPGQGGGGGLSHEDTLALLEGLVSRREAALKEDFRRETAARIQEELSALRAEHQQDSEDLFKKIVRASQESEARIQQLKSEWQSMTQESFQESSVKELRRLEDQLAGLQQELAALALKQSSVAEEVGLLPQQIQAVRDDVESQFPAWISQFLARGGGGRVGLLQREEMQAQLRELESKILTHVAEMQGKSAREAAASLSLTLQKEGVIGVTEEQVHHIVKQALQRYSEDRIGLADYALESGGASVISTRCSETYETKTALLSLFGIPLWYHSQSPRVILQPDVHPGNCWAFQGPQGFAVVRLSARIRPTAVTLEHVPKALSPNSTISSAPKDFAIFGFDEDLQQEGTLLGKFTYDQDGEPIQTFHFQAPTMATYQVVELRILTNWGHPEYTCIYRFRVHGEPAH
log2 fold change [1]: 0.028 | log2 fold change [2]: 0.013 | log2 fold change [3]: 0.017 | log2 fold change [4]: 0.077 | log2 fold change [5]: -0.044 | log2 fold change [6]: -0.194 | log2 fold change [7]: -0.078 | log2 fold change [8]: -0.007 | log2 fold change [9]: 0.066 | log2 fold change [10]: 0.071 | log2 fold change [11]: -0.001 | log2 fold change [12]: -0.094 | log2 fold change [13]: 0.063 | log2 fold change [14]: 0.044 | log2 fold change [15]: -0.008 | log2 fold change [16]: 0.004 | log2 fold change [17]: -0.008 | log2 fold change [18]: 0.05 | log2 fold change [19]: 0.077 | log2 fold change [20]: -0.104

SLC25A42 (UniProt Q86VD7)
UniProt Q86VD7, sequence (Q86VD7 whole entry, looked up): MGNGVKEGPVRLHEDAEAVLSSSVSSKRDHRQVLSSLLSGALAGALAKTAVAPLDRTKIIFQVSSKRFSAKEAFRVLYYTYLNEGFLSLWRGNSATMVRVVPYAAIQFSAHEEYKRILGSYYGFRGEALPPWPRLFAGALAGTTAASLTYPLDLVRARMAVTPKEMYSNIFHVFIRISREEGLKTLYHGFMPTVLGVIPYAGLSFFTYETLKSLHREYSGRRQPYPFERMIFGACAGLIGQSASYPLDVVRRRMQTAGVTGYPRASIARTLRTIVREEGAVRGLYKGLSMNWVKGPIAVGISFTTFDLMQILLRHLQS
log2 fold change [1]: 0.241 (active) | log2 fold change [2]: -0.011 | log2 fold change [3]: 0.058 | log2 fold change [4]: 0.047 | log2 fold change [5]: 0.012 | log2 fold change [6]: -0.029 | log2 fold change [7]: 0.063 | log2 fold change [8]: 0.043 | log2 fold change [9]: 0.084 | log2 fold change [10]: -0.003 | log2 fold change [11]: -0.054 | log2 fold change [12]: 0.028 | log2 fold change [13]: 0.015 | log2 fold change [14]: -0.055 | log2 fold change [15]: 0.005 | log2 fold change [16]: 0.09 | log2 fold change [17]: -0.021 | log2 fold change [18]: -0.003 | log2 fold change [19]: -0.004 | log2 fold change [20]: 0.054

SNX9 (UniProt Q9Y5X1)
UniProt Q9Y5X1, sequence (Q9Y5X1 whole entry, looked up): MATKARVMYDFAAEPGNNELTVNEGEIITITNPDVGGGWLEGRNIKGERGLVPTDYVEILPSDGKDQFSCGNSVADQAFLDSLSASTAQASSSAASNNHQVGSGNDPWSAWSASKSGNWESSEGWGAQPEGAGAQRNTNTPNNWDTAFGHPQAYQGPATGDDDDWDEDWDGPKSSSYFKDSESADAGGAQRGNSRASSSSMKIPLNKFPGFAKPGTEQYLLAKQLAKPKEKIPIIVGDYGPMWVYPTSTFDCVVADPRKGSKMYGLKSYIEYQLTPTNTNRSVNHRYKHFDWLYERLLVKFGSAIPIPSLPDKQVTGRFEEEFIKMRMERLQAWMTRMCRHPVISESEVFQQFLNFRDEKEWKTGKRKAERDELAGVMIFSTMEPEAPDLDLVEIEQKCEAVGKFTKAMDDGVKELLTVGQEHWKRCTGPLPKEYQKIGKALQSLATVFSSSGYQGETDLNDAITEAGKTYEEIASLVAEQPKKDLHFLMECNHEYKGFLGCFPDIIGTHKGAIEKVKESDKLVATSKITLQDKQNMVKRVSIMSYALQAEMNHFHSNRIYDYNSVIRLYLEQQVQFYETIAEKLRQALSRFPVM
log2 fold change [1]: -0.002 | log2 fold change [2]: -0.017 | log2 fold change [3]: 0.004 | log2 fold change [4]: -0.01 | log2 fold change [5]: -0.013 | log2 fold change [6]: 0.019 | log2 fold change [7]: 0.038 | log2 fold change [8]: -0.059 | log2 fold change [9]: -0.034 | log2 fold change [10]: -0.036 | log2 fold change [11]: 0.013 | log2 fold change [12]: -0.077 | log2 fold change [13]: -0.009 | log2 fold change [14]: 0.003 | log2 fold change [15]: -0.039 | log2 fold change [16]: -0.054 | log2 fold change [17]: -0.015 | log2 fold change [18]: 0.115 | log2 fold change [19]: -0.009 | log2 fold change [20]: -0.074

TIMM29 (UniProt Q9BSF4)
UniProt Q9BSF4, sequence (Q9BSF4 whole entry, looked up): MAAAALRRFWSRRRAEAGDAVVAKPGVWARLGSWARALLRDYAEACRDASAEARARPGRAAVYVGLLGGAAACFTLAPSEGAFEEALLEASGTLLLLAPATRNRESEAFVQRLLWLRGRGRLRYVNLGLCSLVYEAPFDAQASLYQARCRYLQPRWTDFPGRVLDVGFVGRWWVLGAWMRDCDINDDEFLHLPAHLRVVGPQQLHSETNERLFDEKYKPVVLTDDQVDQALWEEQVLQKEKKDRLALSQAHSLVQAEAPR
log2 fold change [1]: -0.141 | log2 fold change [2]: 0.041 | log2 fold change [3]: -0.058 | log2 fold change [4]: -0.096 | log2 fold change [5]: 0.01 | log2 fold change [6]: 0.021 | log2 fold change [7]: 0.039 | log2 fold change [8]: 0.073 | log2 fold change [9]: 0.014 | log2 fold change [10]: 0.051 | log2 fold change [11]: 0.044 | log2 fold change [12]: 0.08 | log2 fold change [13]: 0.065 | log2 fold change [14]: -0.033 | log2 fold change [15]: -0.015 | log2 fold change [16]: -0.014 | log2 fold change [17]: 0.012 | log2 fold change [18]: 0.02 | log2 fold change [19]: 0.185 | log2 fold change [20]: 0.033

SSX2 (UniProt Q16385)
UniProt Q16385, sequence (Q16385 whole entry, looked up): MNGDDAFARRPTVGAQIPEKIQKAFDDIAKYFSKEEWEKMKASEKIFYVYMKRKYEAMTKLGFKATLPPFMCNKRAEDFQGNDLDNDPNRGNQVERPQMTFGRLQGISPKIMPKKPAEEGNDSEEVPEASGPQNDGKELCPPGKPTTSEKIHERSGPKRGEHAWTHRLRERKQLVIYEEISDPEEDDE
log2 fold change [1]: 0.083 | log2 fold change [2]: 0.009 | log2 fold change [3]: -0.014 | log2 fold change [4]: -0.021 | log2 fold change [5]: 0.035 | log2 fold change [6]: 0.025 | log2 fold change [7]: 0.032 | log2 fold change [8]: 0.004 | log2 fold change [9]: -0.011 | log2 fold change [10]: 0.064 | log2 fold change [11]: -0.024 | log2 fold change [12]: 0.062 | log2 fold change [13]: 0.05 | log2 fold change [14]: 0.053 | log2 fold change [15]: 0.036 | log2 fold change [16]: -0.003 | log2 fold change [17]: 0.031 | log2 fold change [18]: -0.009 | log2 fold change [19]: -0.043 | log2 fold change [20]: -0.029
